Reference: PubChem BioAssay (NCATS)
Inconclusive results are not listed. Calls of active or inactive are those of the source. Unless noted, the call rests on the fitted dose curve; in most records, active means well fitted curve in the direction sought with a large enough effect; inconclusive means small, poorly fitted or top-dose-only effect, or another doubt; inactive means no such curve, though single readings can be large; an effect the other way counts as inactive or inconclusive.

Experiments:
[1] = qHTS for Inhibitors of the Functional Ribonucleoprotein Complex (vRNP) of Lassa (LASV) Arenavirus: LASV Primary Screen - GLuc reporter signal (AID 1347082; calls by dose curve; tested in HEK293 reporter line; further: series mostly up to about 57 µM; nearly all actives have a fitted effect of over 60% in size)
[2] = qHTS for Inhibitors of the Functional Ribonucleoprotein Complex (vRNP) of Lassa (LASV) Arenavirus: Viability assay - alamar blue signal for LASV Primary Screen (AID 1347083; calls by dose curve; tested in HEK293 reporter line; further: nearly all actives have a fitted effect of over 80% in size; further: potency means the concentration at half of the fitted maximal effect)
[3] = qHTS for Inhibitors of the Functional Ribonucleoprotein Complex (vRNP) of Lymphocytic Choriomeningitis Arenaviruses (LCMV): Viability assay - alamar blue signal for LCMV Primary Screen (AID 1347085; calls by dose curve; tested in HEK293 reporter line; further: series mostly up to about 57 µM; nearly all actives have a fitted effect of over 80% in size)
[4] = NS1 protein of Zika virus - qHTS assay to identify small molecule inhibitors in human HEK 293 cells (AID 1347053); further: series mostly up to about 46 µM; nearly all actives have a fitted effect of over 55% in size
In short: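 TR-FRET signal from two anti-ZIKV NS1 antibodies quantified NS1 in HEK 293 cells 24 h after MR766 infection at MOI = 0.5; compounds were added 1 h before virus. Uninfected cells and infected cells defined the NS1 normalization range.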

[5] = biological target: Nucleoprotein (Lymphocytic choriomeningitis virus (strain Armstrong)) (UniProt P09992); assay: qHTS for Inhibitors of the Functional Ribonucleoprotein Complex (vRNP) of Lymphocytic Choriomeningitis Arenaviruses (LCMV): LCMV Primary Screen - GLuc reporter signal (AID 1347086; calls by dose curve; further: series mostly up to about 57 µM; nearly all actives have a fitted effect of over 70% in size)
Sequence of Nucleoprotein (Lymphocytic choriomeningitis virus (strain Armstrong)) (P09992 whole entry, looked up): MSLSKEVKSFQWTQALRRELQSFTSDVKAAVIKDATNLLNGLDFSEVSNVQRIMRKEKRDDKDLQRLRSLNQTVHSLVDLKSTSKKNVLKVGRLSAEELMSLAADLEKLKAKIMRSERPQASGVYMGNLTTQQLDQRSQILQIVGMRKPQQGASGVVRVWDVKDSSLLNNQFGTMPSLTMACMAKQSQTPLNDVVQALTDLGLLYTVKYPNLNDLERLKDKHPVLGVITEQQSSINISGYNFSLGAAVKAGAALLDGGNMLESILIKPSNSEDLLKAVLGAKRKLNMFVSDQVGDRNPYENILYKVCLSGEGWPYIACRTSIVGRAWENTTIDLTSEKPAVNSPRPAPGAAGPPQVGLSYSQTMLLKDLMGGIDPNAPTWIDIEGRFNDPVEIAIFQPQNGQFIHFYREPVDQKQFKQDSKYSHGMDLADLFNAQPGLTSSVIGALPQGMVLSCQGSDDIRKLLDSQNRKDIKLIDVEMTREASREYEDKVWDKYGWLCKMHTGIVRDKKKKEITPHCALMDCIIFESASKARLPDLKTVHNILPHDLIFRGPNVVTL

[6] = qHTS of pediatric cancer cell lines to identify multiple opportunities for drug repurposing: Primary screen for TC32 cells (AID 1347089); further: nearly all actives have a fitted effect of over 60% in size; further: potency means the concentration at half of the fitted maximal effect
In short: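 Measured quantity: luminescence from CellTiter-Glo, reflecting metabolically active TC32 cells following 48 h of compound. Curves came straight from multi-point titrations, with 8 or 11 points in primary and 11 in confirmatory screening.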

[7] = qHTS of pediatric cancer cell lines to identify multiple opportunities for drug repurposing: Primary screen for A673 cells (AID 1347092); further: nearly all actives have a fitted effect of over 45% in size; further: potency means the concentration at half of the fitted maximal effect
In short: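 Cells are plated, rested 5 h, dosed by pintool, incubated 48 h, then lysed with CellTiter-Glo and read by luminescence. DMSO is the neutral control; bortezomib at 2.3 uM final is the positive control.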

[8] = qHTS of pediatric cancer cell lines to identify multiple opportunities for drug repurposing: Primary screen for BT-37 cells (AID 1347094); further: potency means the concentration at half of the fitted maximal effect
In short: (§1)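 ATP-based luminescence (CellTiter-Glo) quantifies viability after a 48-hour exposure. Compounds are dosed across 8 or 11 final concentrations; DMSO and 2.3 µM bortezomib serve as controls.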

[9] = qHTS of pediatric cancer cell lines to identify multiple opportunities for drug repurposing: Primary screen for SJ-GBM2 cells (AID 1347091); further: potency means the concentration at half of the fitted maximal effect
In short: (§2)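 Eight- or eleven-point concentration series, 48 h treatment at 37 degrees C in growth media; readout CellTiter-Glo luminescence. Potency and efficacy were taken from the concentration-response curves.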

[10] = qHTS of pediatric cancer cell lines to identify multiple opportunities for drug repurposing: Primary screen for NB-EBc1 cells (AID 1347095); further: potency means the concentration at half of the fitted maximal effect
In short: as §1

[11] = qHTS of pediatric cancer cell lines to identify multiple opportunities for drug repurposing: Primary screen for SK-N-MC cells (AID 1347093); further: potency means the concentration at half of the fitted maximal effect
In short: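 Metabolically active cells were quantified by ATP-dependent luminescence (CellTiter-Glo, 15 min at room temperature) following 48 h treatment. Cells had been plated at 500-1,000 per well and settled for 5 h beforehand.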

[12] = qHTS of pediatric cancer cell lines to identify multiple opportunities for drug repurposing: Primary screen for DAOY cells (AID 1347090); further: nearly all actives have a fitted effect of over 55% in size; further: potency means the concentration at half of the fitted maximal effect
In short: as §2

Measured: Potency

CC(C)(S)[C@@H](N)C(=O)O
inactive: [1] | [2] | [3]

Nc1nc2ccc(OC(F)(F)F)cc2s1
inactive: [1]

C[C@]12Cc3cn[nH]c3C[C@@H]1CC[C@@H]1[C@@H]2CC[C@@]2(C)[C@H]1CC[C@]2(C)O
not listed: [9] | [10] | [11] | [12]
inactive: all other assays above

O=C1OC(CCN2CCCCC2)OC1(c1ccccc1)c1ccccc1 (stereo unspecified)
not listed: [7] | [11] | [12]
inactive: all other assays above

C[C@]12CC[C@H]3[C@@H](CC[C@@]45O[C@H]4C(O)=C(C#N)C[C@]35C)[C@H]1CC[C@H]2O
active: [7] 18.7 µM | [11] 3.32 µM
inactive: [4] | [1] | [2] | [9] | [8]

CC(=O)NC[C@H]1CN(c2ccc(N3CCOCC3)c(F)c2)C(=O)O1
inactive: [1] | [2] | [3]

CC(C)c1c(CN(C)C(C)Cc2ccccc2)n(C)n(-c2ccccc2)c1=O (stereo unspecified)
not listed: [9]
inactive: all other assays above

CCOc1ccc2nc3cc(N)ccc3c(N)c2c1
inactive: [1]

C=CCC1(C(C)CC)C(=O)NC(=O)NC1=O (stereo unspecified)
not listed: [11]
inactive: all other assays above

CCCN(CCC)C(=O)Cc1c(-c2ccc(Cl)cc2)nc2ccc(Cl)cn12
not listed: [7] | [9] | [11]
inactive: all other assays above

NS(=O)(=O)c1cc(C(=O)NN2C[C@H]3[C@H]4CCC(C4)[C@H]3C2)ccc1Cl
inactive: [1] | [2] | [3] | [5]

CC(Cc1ccccc1)N(C)Cc1ccco1 (stereo unspecified)
not listed: [3] | [5]
inactive: all other assays above

Nc1nc2[nH]cc(CCc3ccc(C(=O)N[C@@H](CCC(=O)O)C(=O)O)cc3)c2c(=O)[nH]1
inactive: [1] | [2]

Cc1ncc([N+](=O)[O-])n1CC(C)O (stereo unspecified)
inactive: [1] | [2] | [3]

CCC1=C(C)CN(C(=O)NCCc2ccc(S(=O)(=O)NC(=O)NC3CCC(C)CC3)cc2)C1=O (stereo unspecified)
inactive: [1] | [2] | [3] | [5]

C[C@]12CC[C@H]3[C@@H](CCC4=CC(=O)CC[C@@H]43)[C@@H]1CC[C@@H]2OC(=O)CCC1CCCCC1
not listed: [8] | [9] | [10] | [11]
inactive: all other assays above

NC(=O)c1cnccn1
inactive: [1] | [2] | [3]

CC(C)(C)C1CCC(CC2=C(O)c3ccccc3C(=O)C2=O)CC1 (stereo unspecified)
inactive: [1] | [2] | [3]

O=c1[nH]c(=O)n([C@H]2C[C@H](O)[C@@H](CO)O2)cc1F
inactive: [1]

O=C(NC(Cc1cc(=O)[nH]c2ccccc12)C(=O)O)c1ccc(Cl)cc1 (stereo unspecified)
inactive: [1] | [2] | [3] | [5]

O=C(O)c1ccccc1-c1ccc(C(F)(F)F)cc1
inactive: [1] | [2]

O=c1oc2ccccc2c(O)c1Cc1c(O)c2ccccc2oc1=O
active: [11] 15 µM | [10] 15 µM
not listed: [9]
inactive: all other assays above

O=c1c(C2CC(c3ccc(-c4ccc(Br)cc4)cc3)Cc3ccccc32)c(O)sc2ccccc12 (stereo unspecified)
active: [9] 11.9 µM | [10] 7.5 µM
not listed: [8] | [11] | [12]
inactive: all other assays above

COCCCOc1ccnc(CS(=O)c2nc3ccccc3[nH]2)c1C (stereo unspecified)
inactive: [1] | [2]

COc1cccc2c1C(=O)c1c(O)c3c(c(O)c1C2=O)C[C@@](O)(C(=O)CO)CC3OC1CC(N2CCOC(OC)C2)C(O)C(C)O1 (stereo partly specified)
active: [6] 0.0264 µM | [12] 0.0422 µM | [7] 0.0266 µM | [8] 0.0276 µM
inactive: [4]

S=c1nc[nH]c2nc[nH]c12
active: [2] 6.11 µM
inactive: [1]
